Source: PubChem (DiRusso Lab, Biochemistry Department, University of Nebraska)
This is one part of a sample in which hits are shown more often than they occur.
Algae TAG accum – increases triacylglycerol in Chlamydomonas reinhardtii | calls only at 10 µM (by protocol) | Chlamydomonas reinhardtii TAG, Nile Red fluorescence, 72 h | 0.84% of 44,000 active; call rule not given here;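 also: hits raise Nile Red signal meaning more stored TAG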
* marks the source's active call; other numbers are inactive results; i = inactive; + = active, no number.

SMILES | Algae TAG accum
COc1cc(NC(=O)c2ccccc2I)c(OC)cc1Cl | i
C=CCn1c2ccccc2c2nnc(SCC(=O)Nc3cccc(C(C)=O)c3)nc21 | i
CCN1CCC(N2CCN(C=O)CC2)CC1 | i
O=[N+]([O-])c1ccccc1S(=O)(=O)N1CCN(C2CCN(Cc3ccccc3)CC2)CC1 | +
CN(C)S(=O)(=O)c1ccc(C(=O)NC2CCCCCCC2)cc1 | i
CC(=O)c1ccc(N2CCN(c3cnccn3)CC2)cc1 | i
COc1cc(NC(=O)CSCc2ccccc2)c(C(=O)O)cc1OC | i
CCOc1ccc(C(=O)N2CCN(CC)CC2)cc1 | i
OC1(C#CCN2CCOCC2)CCCCC1 | i
Cc1ccc(Cl)cc1NC(=O)c1ccccc1 | i
Cc1cc(C(C)(C)C)ccc1OCCN1CCOCC1 | i
O=C(NC1=NCCS1)c1ccc2snnc2c1 | i
COc1cc([N+](=O)[O-])ccc1N1C(=O)CC(N2CCc3ccccc3C2)C1=O (configuration not stated) | i
CC(C)(O)C#Cc1ccc(C(=O)N2CCN(c3ccc([N+](=O)[O-])cc3)CC2)o1 | i
Cc1cccc(OCCCCN2CCCCC2)c1 | i
COc1ccc(C(=O)Nc2cc(-c3nc4ncccc4o3)ccc2C)cc1 | i
NC(=O)c1cc(-c2ccccc2)sc1NC(=O)c1ccc(OC(F)F)cc1 | +
Cc1cc(NCc2ccccc2)nc(-c2ccccc2O)n1 | i
O=C(Nc1cccc(Cl)c1)c1ccc([N+](=O)[O-])cc1Cl | i
COc1ccc(C(=O)NCCN2CCOCC2)cc1[N+](=O)[O-] | +
CCN(CC)C(=O)C1CCCN(Cc2ccc(C)cc2)C1 (configuration not stated) | i
Cc1ccc(S(=O)(=O)c2ccc(-c3ccc([N+](=O)[O-])cc3)cc2)cc1 | +
Cc1ccc(OCCCN2CCOCC2)c(C)c1 | +
c1cc2c(cc1CNC1CCCC1)OCO2 | +
CCOc1ccccc1N1CCN(C(=O)C2CCN(CC3CCCCC3)CC2)CC1 | i
SMILES | Algae TAG accum
O=[N+]([O-])c1ccc(CN2CCN(Cc3cc(Br)ccc3O)CC2)cc1 | +
Cc1ccc(C(C)C)cc1OCCCCN1CCOCC1 | +
O=C(O)C1CC=CCC1C(=O)Nc1ccc(F)cc1F (configuration not stated) | +
CC(C(=O)NCc1ccc(Cl)cc1)N(c1ccccc1)S(C)(=O)=O (configuration not stated) | +
CC(C)=CCC/C(C)=C/CN1CCCN(C)CC1 | i
COc1cc([N+](=O)[O-])ccc1NS(=O)(=O)c1ccc(NC(C)=O)cc1 | i
COc1ccccc1NC(=O)COc1cc(C)c(Cl)c(C)c1 | i
COc1ccc(-c2csc(/C(C#N)=C\c3ccc(OC)o3)n2)cc1 | i
CCOc1ccccc1CN1CCSCC1 | i
Nc1cc(N)nc(SCC(=O)Nc2cccc(Cl)c2)n1 | i
Fc1ccccc1CSc1nnc(-c2ccncc2)n1-c1ccccc1 | i
Clc1ccc(N2CCN(Cc3ccsc3)CC2)cc1 | +
COc1cccc(N(CC(=O)Nc2ccccc2Cl)S(C)(=O)=O)c1 | i
O=S(=O)(Nc1cccc(-c2cn3ccccc3n2)c1)c1ccc(Cl)cc1 | i
O=C(c1ccc2c(c1)OCO2)N1CCN(Cc2ccccc2)CC1 | i
CCOc1ccccc1N(CC(=O)NCC1CCCO1)S(=O)(=O)c1ccc(C)cc1 (configuration not stated) | i
O=C(Nc1ccc(S(=O)(=O)N2CCCC2)cc1)c1ccccc1I | i
Cc1ccc(NC(=O)C2CC=CCC2C(=O)O)c(Br)c1 (configuration not stated) | i
C=CCc1cc(OC)ccc1OCCOCCN1CCN(C)CC1 | i
CC(=O)C1=C(C)NC(SCc2cccc([N+](=O)[O-])c2)=C(C#N)C1c1cccnc1 (configuration not stated) | i
CN1CCN(CCC(=O)Nc2ccccc2)CC1 | i
CCN1CCN(Cc2ccc(-c3ccccc3[N+](=O)[O-])o2)CC1 | i
NC(=O)c1ccccc1OCc1ccc([N+](=O)[O-])cc1 | i
CC(=NN1CCN(C)CC1)C1=C(O)c2ccccc2C1=O | i
O=C(Nc1ccc2c(c1)OCO2)c1ccc2c(c1)OCO2 | i
SMILES | Algae TAG accum
Cc1ccc(CN2CCCC(CO)C2)cc1 (configuration not stated) | +
CC(C)c1ccc(OCC(=O)NCc2ccccn2)cc1 | i
Cc1cccc(C(=O)NCC(C)CN(C)C)c1 (configuration not stated) | i
COc1ccc(Br)cc1C(=O)Nc1ccc(Cc2ccncc2)cc1 | i
Cc1ccc(C(=O)c2ccc(N3CCN(C(=O)c4cccs4)CC3)c(F)c2)cc1C | i
CSc1ccc(C2C(C#N)=C(N)Oc3c2c(=O)[nH]c2ccccc32)cc1 (configuration not stated) | i
O=C(Nc1ccccn1)c1nnn(-c2ccccn2)c1O | i
CC(NC(=O)c1ccccc1[N+](=O)[O-])c1ccc2c(c1)OCCO2 (configuration not stated) | i
O=C(Nc1cccc(NC(=O)c2ccccc2Cl)c1)c1ccc([N+](=O)[O-])cc1 | i
O=[N+]([O-])c1ccc(CN2CCN(C3CC4CCC3C4)CC2)cc1 (configuration not stated) | +
COc1cc(C(=O)Nc2nnc(C(C)(C)C)s2)cc(OC)c1OC | i
COCC(C)NC(=O)Cc1cccs1 (configuration not stated) | i
Clc1ccc(CN2CCCCCC2)cc1 | +
CN(c1ccc(C(=O)NCCSCc2ccco2)cc1)S(=O)(=O)c1ccccc1 | i
Cc1ccc(C)c(OCC(=O)N2CCc3ccccc32)c1 | i
O=S(=O)(c1ccc(F)cc1)N1CCN(c2ccccc2)CC1 | i
O=C(NCCOCc1ccccc1)c1ccccc1Br | i
Cc1cccc(-c2cc(NC(=O)c3ccc([N+](=O)[O-])cc3)n[nH]2)c1 | +
O=C(CC(=O)c1ccccc1)Nc1nc(-c2ccccc2)cs1 | i
COc1ccc(NC(=O)c2ccccc2Br)c(OC)c1 | i
Cc1cc(C(C)(C)C)ccc1OCCCN1CCN(C)CC1 | i
Cc1cc(C)nc(N=C(NC(=O)Cc2ccccc2)N2CCC(C(N)=O)CC2)n1 | i
COc1ccc(OC)c(CN2CCN(Cc3ccc([N+](=O)[O-])cc3)CC2)c1 | +
O=C(Nc1nnc(SCC(=O)N2CCCCC2)s1)c1ccc(Cl)c(Cl)c1 | i
Clc1cc(Br)ccc1OCCN1CCOCC1 | i
SMILES | Algae TAG accum
Cc1ccc(C(=O)Nc2ccc([N+](=O)[O-])cc2)cc1S(=O)(=O)N1CCOCC1 | i
COc1cccc(CN2CCN(Cc3cc(OC)c(OC)c(OC)c3)CC2)c1OC | i
COc1cccc(CN2CCN(Cc3ccc(F)cc3)CC2)c1OC | +
Cc1ccc(C(=O)Nc2ccc(Cl)cc2C)cc1C | +
CN1CCCN(Cc2ccc(-c3ccccc3[N+](=O)[O-])o2)CC1 | i
Nc1nc(NC(=O)c2ccc(F)cc2)nn1-c1ccccc1 | i
